{"source": "PubChem BioAssay AID602293", "about": "(National Center for Advancing Translational Sciences (NCATS), 2012)", "note": "The campaign covered roughly 1,300 compounds. About 30 (2%) were called active. Roughly 10% stayed inconclusive and do not appear here. Calls follow the shape of the dose curve; as a rule, active = well fitted inhibition curve with a large enough effect; inconclusive = small, poorly fitted or top-dose-only effect; inactive = flat fitted curve, though single readings scatter. The full list was thinned out, with actives kept by preference. % is scaled to controls: 0 for no effect and ±100 for the full control effect; potency is read from the fitted curve at half-maximal effect.", "data": [{"assay": "qHTS for antagonists of the Thyroid Stimulation Hormone Receptor: Hit Validation in HTRF Activity in a Luteinizing Hormone Receptor Cell Line", "conditions": "LHR-expressing cell line, cAMP HTRF, antagonist mode; series mostly up to 58 µM; activity change, negative = inhibition: at the top concentration", "source_text": "The thyroid-stimulating hormone receptor (TSHR) is a member of the 7 trans-membrane-spanning receptor (7TMR) family of cell surface receptors. TSHR-mediated hyperthyroidism is important in thyroid pathology. The development of small molecule antagonists of TSHR may lead to therapeutic approaches for TSHR-mediated hyperthyroidism caused by constitutively activating mutations or stimulating auto-antibodies associated with Graves' disease. Graves' disease is the leading cause of hyperthyroidism and is caused by autoantibodies that stimulate TSHR (TsAbs) causing thyroid growth and unregulated overproduction of thyroid hormones and existing treatments have liabilities (agranulocytosis). In addition, TSHRs are known to be expressed in multiple extrathyroidal tissues including bone, brain, kidney, testis, fat and cells of the immune system but the role of the TSHR in these tissues is not clear. Therefore, TSHR antagonists/inverse agonists could be used as probes of extrathyroidal TSHR function. Finally, TSHR inverse agonists, which are a subclass of antagonists that inhibit agonist-independent (or basal or constitutive) TSHR signaling, could be used to inhibit TSH-independent signaling in patients with recurrent or metastatic thyroid cancer who are receiving thyroid hormone to suppress TSH.\nIn collaboration between scientist from the NCGC and the NIDDK, a miniaturized HTRF high-throughput screen was developed. It's a cell based assay, where an anti cAMP antibody contains a fluorescent cryptate tag (excitation 337 nm; emission 620 nm) and the acceptor is cAMP-d2 (excitation 620 nm; emission 665 nm). When antibody and cAMP-d2 interact and are excited by a 337 nm light, a FRET occurs resulting in emission at 665 nm. The assay is competition between cAMP-d2 and cAMP (from the cell lysate). The homogeneous protocol allows for one step dispense after stimulation that is automation friendly. In order to confirm specificity of the compounds to the TSHR, a confirmatory assay was conducted on a similar family member, the Luteinizing Hormone (LH) receptor, transfected into a HEK 293 cell line, using an orthogonal detection technology to measure cAMP stimulation: antibody-based Homogeneous Time Resolved Fluorescence (HTRF).\nNIH Chemical Genomics Center [NCGC]\nNIH Molecular Libraries Probe Centers Network [MLPCN]\nAssay Provider: Marvin Gershengorn, NIDDK\nHomogeneous Time Resolved Fluorescence (HTRF) cAMP Assay. HEK 293 cells stably transfected with a vector containing the LH receptor and maintained under hygromycin selection were obtained from the laboratory of Dr. Marvin Gershengorn. Compounds were assayed using a HTRF cAMP detection kit (Cisbio) on the LH receptor transfected cell line. Briefly, 750 cells were plated in 2.5 ul/well of complete media (DMEM containing 10 % FCS, and 100 uM RO 20-1724) in 1536 well solid bottom white plates and 23 nl/well compound in DMSO solution or controls was added. Following 30 minute incubation at room temperature, 2.5 ul/well of labeled d2 cAMP and 2.5 ul/well of anti-cAMP antibody (both diluted 1:20 in lysis buffer) were added to each well using a flying reagent dispenser (Aurora Discovery, San Diego) . Plates were measured using the Envision plate reader (PerkinElmer, Boston, MA) with excitation at 330 nm and emissions of 615 nm and 660 nm.", "values": [{"smiles": "CCCCNc1c(-c2cccc(-c3ccc(OC)cc3)c2)nc2ccc(C)cn12", "activity change, negative = inhibition": "-0.0927% (inactive)"}, {"smiles": "O=C(NCCC1=CCCCC1)C1CCCN(S(=O)(=O)c2ccccc2)C1", "note": "(centres undefined)", "activity change, negative = inhibition": "-0.0889% (inactive)"}, {"smiles": "Cc1c(N=Nc2c(-c3ccc([N+](=O)[O-])cc3)[nH]n(C(N)=S)c2=O)cccc1[N+](=O)[O-]", "activity change, negative = inhibition": "2.29% (inactive)"}, {"smiles": "COc1ccc(-c2csc(NC(=O)c3ccccc3NS(=O)(=O)c3ccc(F)c(F)c3)n2)cc1", "activity change, negative = inhibition": "-3.22% (inactive)"}, {"smiles": "COc1cccc(N2CCN(c3ncnc4c3cnn4-c3ccc(C)cc3C)CC2)c1", "Potency": "33.8 µM (active)"}, {"smiles": "Cc1cc(C(=O)CCl)c(C)n1CCc1ccccc1", "activity change, negative = inhibition": "-0.254% (inactive)"}, {"smiles": "C=C(C)CNc1cc(S(=O)(=O)N2CCOCC2)ccc1Oc1ccccc1", "activity change, negative = inhibition": "-2.45% (inactive)"}, {"smiles": "Cc1ccccc1NC(=O)c1cc2ccccn2n1", "activity change, negative = inhibition": "2.78% (inactive)"}, {"smiles": "O=C1C=CC(=O)N1CCCCCCN1C(=O)C=CC1=O", "Potency": "33.8 µM (active)"}, {"smiles": "O=C(Nc1ccccc1Cl)/C(Cl)=C(\\Cl)S(=O)c1ccccc1", "note": "(centres undefined)", "activity change, negative = inhibition": "-22.7% (inactive)"}, {"smiles": "Cc1cccc(N2CCN(S(=O)(=O)c3ccc4c(c3)NC(=O)CS4)CC2)c1C", "activity change, negative = inhibition": "-1.48% (inactive)"}, {"smiles": "O=c1[nH]nc(Cc2ccc(-c3cccc(Cl)c3)o2)c2ccccc12", "activity change, negative = inhibition": "1.92% (inactive)"}, {"smiles": "Cc1csc(NC(=O)c2cc3c(C)nn(Cc4ccccc4Cl)c3s2)n1", "activity change, negative = inhibition": "-3.84% (inactive)"}, {"smiles": "CC(C)c1nnc(NC(=O)c2nc(S(=O)(=O)Cc3ccccc3F)ncc2Cl)s1", "activity change, negative = inhibition": "-6.24% (inactive)"}, {"smiles": "Cc1ccc(C(=O)C2=C(O)C(=O)N(c3ncccn3)C2c2ccccc2F)o1", "note": "(centres undefined)", "activity change, negative = inhibition": "-6.53% (inactive)"}, {"smiles": "COC(=O)Cn1c(=NC(=O)CSC(C)=O)sc2ccccc21", "activity change, negative = inhibition": "-1.47% (inactive)"}, {"smiles": "Cc1ccccc1NC1c2ccccc2C(=O)N1Cc1ccco1", "note": "(centres undefined)", "activity change, negative = inhibition": "0.697% (inactive)"}, {"smiles": "COc1cccc(CN(C)C(=O)c2ccc(OCC(=O)Nc3cccc(C(F)(F)F)c3)c(OC)c2)c1", "activity change, negative = inhibition": "-0.547% (inactive)"}, {"smiles": "N#C/C(=N\\Nc1cccc([N+](=O)[O-])c1)C(=O)c1ccc(Br)cc1", "activity change, negative = inhibition": "-1.57% (inactive)"}, {"smiles": "COC(=O)c1ccc(CN2C(=O)NC(Cc3c[nH]c4ccccc34)C2=O)cc1", "note": "(centres undefined)", "activity change, negative = inhibition": "0.496% (inactive)"}, {"smiles": "O=Cc1c[nH]c2ccc(C(=O)c3ccccc3)cc12", "activity change, negative = inhibition": "-1.03% (inactive)"}, {"smiles": "CCN(c1ccccc1)S(=O)(=O)c1ccc(NC(=O)c2nc(S(C)(=O)=O)ncc2Cl)cc1", "Potency": "33.8 µM (active)"}, {"smiles": "O=C(NC(Nc1nc2ccc([N+](=O)[O-])cc2s1)(C(F)(F)F)C(F)(F)F)c1cccnc1", "activity change, negative = inhibition": "-2.25% (inactive)"}, {"smiles": "Cc1ccc(C)c(N2CCN(C(=O)C(Cc3ccccc3)n3cccc3)CC2)c1", "note": "(centres undefined)", "activity change, negative = inhibition": "-3.11% (inactive)"}, {"smiles": "COc1cccc(NC(=O)Nc2nc(-c3ccc(OC)c(OC)c3)cs2)c1", "Potency": "13.5 µM (active)"}, {"smiles": "Clc1ccc(CSc2nnc(CNc3cccc(Cl)c3)o2)cc1", "activity change, negative = inhibition": "0.688% (inactive)"}, {"smiles": "C1=C(CCNc2ncnc3c2[nH]c2ccccc23)CCCC1", "activity change, negative = inhibition": "-9.93% (inactive)"}, {"smiles": "CN(C)S(=O)(=O)c1cccc(-c2nnc(SCc3ccc4c(c3)OCCO4)o2)c1", "activity change, negative = inhibition": "-1.33% (inactive)"}, {"smiles": "O=C(NCCC1=CCCCC1)C(=O)NCC1OCCCN1S(=O)(=O)c1ccccc1", "note": "(centres undefined)", "activity change, negative = inhibition": "3.6% (inactive)"}, {"smiles": "Cc1ccc(NS(=O)(=O)c2cc(C(=O)Nc3cccc([N+](=O)[O-])c3)ccc2C)cc1", "activity change, negative = inhibition": "-4.12% (inactive)"}, {"smiles": "Cc1ccc(CS(=O)(=O)c2ncc(Cl)c(C(=O)Nc3nnc(C(C)C)s3)n2)cc1", "activity change, negative = inhibition": "-6.84% (inactive)"}, {"smiles": "Cc1ccc(NC(=O)c2nc(S(=O)(=O)Cc3ccccc3C)ncc2Cl)cc1C", "activity change, negative = inhibition": "-0.454% (inactive)"}, {"smiles": "COc1ccc(CCNC2=C(Cl)C(=O)N(CCc3ccc(OC)c(OC)c3)C2=O)cc1OC", "Potency": "37.9 µM (active)"}, {"smiles": "CCCSc1nsc(NC(=O)Nc2ccc(F)cc2F)n1", "activity change, negative = inhibition": "-2.2% (inactive)"}, {"smiles": "O=[N+]([O-])c1ccc(Sc2cccc[n+]2[O-])c2nonc12", "Potency": "23.9 µM (active)"}, {"smiles": "Cc1cc(OCc2cc(C(=O)N(C)C(C)c3ccccn3)no2)cc(C)c1Cl", "note": "(centres undefined)", "activity change, negative = inhibition": "0.705% (inactive)"}, {"smiles": "Cc1ccc(-c2cc(C(=O)Nc3ccncc3)c3ccccc3n2)cc1", "activity change, negative = inhibition": "-2.05% (inactive)"}, {"smiles": "COc1ccc(-n2ncc3c(N(C)C4CCCCC4)ncnc32)cc1", "activity change, negative = inhibition": "-3.61% (inactive)"}, {"smiles": "Clc1ccc(CCNc2ncnc3nc[nH]c23)cc1", "activity change, negative = inhibition": "-2.95% (inactive)"}, {"smiles": "Cc1sc2ncnc(N3CCN(CCOc4ccc(Cl)cc4)CC3)c2c1C", "activity change, negative = inhibition": "-1.63% (inactive)"}, {"smiles": "Cc1cccc(CSCCNC(=O)c2ccc(N(C)S(=O)(=O)c3ccccc3)cc2)c1", "activity change, negative = inhibition": "-1.47% (inactive)"}, {"smiles": "COc1ccc(CN(C)C(=O)COC(=O)c2ccc(-c3ccccc3)cc2)c(OC)c1OC", "activity change, negative = inhibition": "-1.51% (inactive)"}, {"smiles": "CC1=C/C(=N\\OS(=O)(=O)c2ccccc2)C(C)=CC1=O", "Potency": "30.1 µM (active)"}, {"smiles": "COc1ccccc1CNC(=O)CSc1nc(N)c(C#N)c(-c2cccs2)c1C#N", "activity change, negative = inhibition": "-0.0637% (inactive)"}, {"smiles": "CC(C)(C)OC(=O)NCCCCCc1cn([C@@H](CO)C(=O)NCCCCCCCCCCC(=O)N2CCN(C(=O)OC(C)(C)C)CC2)nn1", "Potency": "37.9 µM (active)"}, {"smiles": "COc1ccc(CCNC2=C(Cl)C(=O)N(CCc3ccccc3)C2=O)cc1OC", "activity change, negative = inhibition": "-9.23% (inactive)"}, {"smiles": "CCc1ccc(-c2cc(C)no2)cc1S(=O)(=O)N1CCN(c2ccccn2)CC1", "activity change, negative = inhibition": "-2.05% (inactive)"}, {"smiles": "CC(C)N(Cc1ccccc1)C(=O)COC(=O)c1cnc(Cl)c(Cl)c1", "activity change, negative = inhibition": "-3.98% (inactive)"}, {"smiles": "COc1ccc(OC)c(NC(=O)CSc2ncnc3c2cnn3-c2ccccc2Cl)c1", "activity change, negative = inhibition": "-8.87% (inactive)"}]}]}
